SMN2 splice enh: increases expression of the SMN2 splice variant. Potency, µM (doses to about 46.1 µM), without a hit: at the top dose activity change, positive = activation, hits mostly activators. 2.8% of 210,000 active. HEK293 SMN2-luciferase splicing reporter, luminescence, 30-36 h. AID 1458; note: % of control where 0% means no effect; nearly all actives have a fitted effect of over 55% in size
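HEK293 cells carry an SMN2 minigene-luciferase reporter in which exon 7 inclusion puts luciferase in frame. Cells were seeded at 2000 cells/well, attached for 10-12 hours, then exposed to compounds for 30-36 hours at 37C before ONE-Glo luminescence.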
NPC1 promoter act: activators of NPC1 promoter. Huh7 NPC1 promoter luciferase reporter, 24 h. Potency, µM (doses to about 9.22 µM), without a hit: top-dose activation, hits mostly activators. 2.4% of 320,000 active. AID 485313; note: % of control where 0% means no effect; nearly all actives have a fitted effect of over 60% in size
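Huh7 reporter cells (NPC1 promoter driving luciferase) are dosed with compound for 24 h at 37 °C, 5% CO2; luciferase detection reagent is then added and luminescence measured after 10 min at ambient temperature.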
FLuc modulator: inhibits or activates purified firefly luciferase, miR-21 counter-screen | P08659 | purified FLuc, Km substrates, luminescence inhibition | Potency, µM (top dose mostly 57.5 µM), inactives show at the top dose activity change, negative = inhibition, hits mostly inhibitors | 6.9% of 360,000 active | AID 588342;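 note: plate controls were vehicle for no effect and reference inhibitor for full effect; nearly all actives have a fitted effect of over 55% in size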
Target sequence (P08659 whole entry, looked up): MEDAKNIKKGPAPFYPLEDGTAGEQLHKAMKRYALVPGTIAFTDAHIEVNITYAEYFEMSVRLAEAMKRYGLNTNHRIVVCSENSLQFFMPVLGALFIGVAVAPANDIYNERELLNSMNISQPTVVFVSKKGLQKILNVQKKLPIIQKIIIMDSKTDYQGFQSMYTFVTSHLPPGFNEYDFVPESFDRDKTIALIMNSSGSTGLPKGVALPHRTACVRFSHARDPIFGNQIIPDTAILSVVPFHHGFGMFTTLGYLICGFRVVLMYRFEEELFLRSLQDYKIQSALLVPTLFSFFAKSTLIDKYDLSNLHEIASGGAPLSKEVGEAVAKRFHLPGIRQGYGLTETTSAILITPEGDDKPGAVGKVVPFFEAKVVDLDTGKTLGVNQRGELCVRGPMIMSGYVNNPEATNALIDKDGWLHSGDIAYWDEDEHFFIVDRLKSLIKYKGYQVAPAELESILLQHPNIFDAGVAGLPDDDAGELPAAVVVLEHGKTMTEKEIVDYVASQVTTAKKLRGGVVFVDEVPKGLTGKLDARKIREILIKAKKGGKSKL
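Purified P. pyralis luciferase, 10 nM final, with Km-level 10 uM D-luciferin and 10 uM ATP in 50 mM Tris acetate pH 7.5, 10 mM Mg acetate, 0.01% Tween-20, 0.05% BSA; 6-point qHTS titration about 60 µM downward; luminescence read.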
ELG1 repair inh: ELG1-dependent DNA repair inhibition | HEK293T ELG1-luciferase reporter, luminescence, 16 h; DNA damage induced by 5-fluorouridine | Potency, µM (doses to about 46.1 µM), without a hit: at the highest dose activity change, negative = inhibition, actives largely listed as inhibitors | 2.3% of 330,000 active; note: % is set by controls: 0 for no effect and ±100 for the full control effect; nearly all actives have a fitted effect of over 55% in size
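5-Fluorouridine DNA damage + compound/DMSO, 2,000 cells/well, 16 h, 37 °C/5% CO2. ONE-Glo, 30 min RT, luminescence. Readout = decrease in reporter signal.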
ELG1 genotox: inducers of genotoxicity in HEK293T ELG1-luciferase cells | HEK293T ELG1-luciferase reporter, luminescence, 16 h | Potency, µM (highest dose often 46 µM), for inactives: at the top dose activity change, positive = activation, actives largely listed as activators | 1.3% of 330,000 active; note: % of control where 0% means no effect; nearly all actives have a fitted effect of over 60% in size
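Genotoxicity was scored as increased ELG1-luciferase reporter signal, measured by ONE-Glo luminescence (30 min, room temperature). Compound or vehicle exposure of the HEK293T reporter cells lasted 16 hr at 37°C.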
Rab9 prom act: activators of Rab9 promoter; Huh7 Rab9 promoter-luciferase reporter, luminescence, 24 h; Potency, µM (series often up to 9.22 µM), for inactives: at the top dose activation, negative = inhibition, usual class: activators; 2.8% of 320,000 active; AID 485297; note: % of control where 0% means no effect; nearly all actives have a fitted effect of over 60% in size
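Measured in stably transfected Huh7 cells bearing a Rab9 promoter–luciferase construct: 24 h compound treatment at 37 °C, followed by luminescence detection.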
* hit, by the source's call; [ ] = remark or other dose. This is a sample that favours compounds with a hit; in the whole collection about 9.3% have one here. Calls come from the whole dose curve; as a rule, active = well fitted curve in the direction sought with a large enough effect; inconclusive = small, poorly fitted or top-dose-only effect, or another doubt; inactive = no such curve, though single readings can be large; an effect the other way counts as inactive or inconclusive. Potency is the fitted concentration of half-maximal effect.

Screening COCC(=O)N1CCC2(CC1)CN(c1cccc(-c3ccccc3)c1)C2 returned SMN2 splice enh -7.5%.
Cc1ccc(C)c(N2CCN(C(=O)Nc3ccc4c(c3)N(C)C(=O)CS4)CC2)c1 was read as NPC1 promoter act -21.5%, FLuc modulator inconclusive, ELG1 repair inh 6.51µM*, ELG1 genotox -11.4% and Rab9 prom act -17.1%.
Screening CN1CCc2c(sc3c2C(=O)NC(c2ccc(OC(=O)c4ccc(Cl)cc4)cc2)N3)C1 (centres undefined) returned SMN2 splice enh -7.8% and FLuc modulator -15.0%.
Screening CS(=O)(=O)C1=NSC2=NC(=O)/C(=C\c3cccn3-c3ccccc3Cl)C(=N)N21 returned SMN2 splice enh -2.3%, NPC1 promoter act -0.1%, FLuc modulator 26.9µM*, ELG1 repair inh -8.6%, ELG1 genotox 1.6% and Rab9 prom act 16.2%.
O=C1NC(=S)N(C(=O)c2ccc(F)cc2)/C1=C/c1ccccc1 was read as SMN2 splice enh -20.9%, NPC1 promoter act 1.1%, FLuc modulator inconclusive, ELG1 repair inh -0.9%, ELG1 genotox 3.5% and Rab9 prom act 0.1%.
`Cc1oc(-c2cccc(Cl)c2)nc1CS(=O)(=O)CC(=O)NCc1ccccc1Cl` gave SMN2 splice enh -0.5% and FLuc modulator -11.9%.
Cc1ccc(NC(=O)Cn2nnc3sc4c(c3c2=O)CCCC4)c(C)c1 was read as SMN2 splice enh -6.4% and FLuc modulator 0.8%.
For CCN(CC)S(=O)(=O)c1cc(-c2nnc(-c3ccc(Br)cc3)o2)ccc1Br the results were SMN2 splice enh -61.6%, NPC1 promoter act -3.8%, FLuc modulator -6.7%, ELG1 repair inh inconclusive, ELG1 genotox -0.5% and Rab9 prom act -4.9%.
Screening Cc1cc(C)c2sc(NC(=O)C3=COCCO3)nc2c1 returned NPC1 promoter act 0.562µM*, FLuc modulator 2.13µM*, ELG1 repair inh inconclusive, ELG1 genotox inconclusive and Rab9 prom act 0.447µM*.
O=C(Nc1ccc(S(=O)(=O)N2CCc3ccccc32)cc1)c1ccc2c(c1)OCO2 was read as SMN2 splice enh -30.6%, NPC1 promoter act 6.0%, FLuc modulator -13.2%, ELG1 repair inh inconclusive, ELG1 genotox 23.1µM* and Rab9 prom act -11.0%.
`CC(=O)Nc1cccc(OCC(=O)NCCC2=CCCCC2)c1` gave SMN2 splice enh 6.6%, NPC1 promoter act 17.8%, FLuc modulator -18.7%, ELG1 repair inh inconclusive, ELG1 genotox 13.5% and Rab9 prom act inconclusive.
`CCOC(=O)c1ccc2nc(C)c(CC)c(Cl)c2c1` gave NPC1 promoter act 8.5%, FLuc modulator inconclusive, ELG1 repair inh inconclusive, ELG1 genotox -0.1% and Rab9 prom act -12.6%.
For Cc1cccc(-n2c(SCC(=O)N3CC(=O)Nc4ccccc43)nc3ccccc3c2=O)c1 the results were SMN2 splice enh 1.3%, NPC1 promoter act -4.9%, FLuc modulator -0.8%, ELG1 repair inh inconclusive, ELG1 genotox -5.1% and Rab9 prom act -7.7%.
Fc1ccc(C2=CC(c3cccs3)n3nnnc3N2)cc1 (centres undefined) was read as NPC1 promoter act -2.2%, FLuc modulator -1.5%, ELG1 repair inh inconclusive, ELG1 genotox 5.1% and Rab9 prom act 8.5%.
Screening Cc1ccc(C(=O)NC2CCCCC2)cc1 returned SMN2 splice enh 14.1µM*, NPC1 promoter act 2.82µM*, FLuc modulator 21.3µM*, ELG1 repair inh inconclusive, ELG1 genotox 29.9% and Rab9 prom act 2.51µM*.
Screening Cc1ccc2nc(-c3ccc(NC(=O)CN4C(=O)c5ccccc5C4=O)cc3)sc2c1 returned SMN2 splice enh 2.82µM*, NPC1 promoter act inconclusive, FLuc modulator 2.69µM*, ELG1 repair inh inconclusive, ELG1 genotox 9.2µM* and Rab9 prom act 3.98µM*.
For COc1ccc(S(=O)(=O)N/N=C(/C)c2ccco2)cc1 the results were NPC1 promoter act inconclusive, FLuc modulator 16.9µM*, ELG1 repair inh inconclusive, ELG1 genotox inconclusive and Rab9 prom act 2.51µM*.
CCOCC(=O)N1CCc2ccccc21 was read as SMN2 splice enh 25.3%, NPC1 promoter act -3.1%, FLuc modulator 1.4%, ELG1 repair inh 18.3%, ELG1 genotox -5.7% and Rab9 prom act 2.9%.
For C=CCNC(=O)CCc1nnc(C2(c3ccc(Cl)cc3)CCC2)o1 the results were SMN2 splice enh 8.91µM*, NPC1 promoter act 29.1%, FLuc modulator 16.9µM*, ELG1 repair inh inconclusive, ELG1 genotox inconclusive and Rab9 prom act 3.16µM*.
Screening CC(=O)Nc1c2c(nn1-c1cccc(Cl)c1)CS(=O)(=O)C2 returned NPC1 promoter act 1.4%, FLuc modulator -0.7%, ELG1 repair inh 2.9%, ELG1 genotox 1.2% and Rab9 prom act -9.2%.
Screening CCCn1c(N)c(C(=O)CSc2nnc(Cc3cccs3)n2C2CC2)c(=O)n(C)c1=O returned NPC1 promoter act 1.0%, FLuc modulator -5.9%, ELG1 repair inh 11.2µM*, ELG1 genotox -1.0% and Rab9 prom act -7.3%.
Screening COc1ccc(C2=NOC(CN3C(=O)c4ccccc4S3(=O)=O)C2)cc1 (centres undefined) returned SMN2 splice enh inconclusive, NPC1 promoter act 1.26µM*, FLuc modulator 2.13µM*, ELG1 repair inh inconclusive, ELG1 genotox inconclusive and Rab9 prom act 0.891µM*.
`COc1cccc(NC(=O)c2c(F)cccc2F)c1` gave NPC1 promoter act 26.6%, FLuc modulator inconclusive, ELG1 repair inh inconclusive, ELG1 genotox 10.3µM* and Rab9 prom act inconclusive.
For O=S(=O)(c1ccc(OCc2ccc(Br)cc2)cc1)N1CCOCC1 the results were NPC1 promoter act -2.5%, FLuc modulator 0.7%, ELG1 repair inh 17.4%, ELG1 genotox -1.8% and Rab9 prom act 1.3%.
Screening Cc1cccc(-n2cnc3sc(C)c(C)c3c2=O)c1 returned NPC1 promoter act 0.7%, FLuc modulator -12.1%, ELG1 repair inh inconclusive, ELG1 genotox 8.4% and Rab9 prom act 11.9%.
Screening CCCCSc1nnc(-c2c[nH]c3ccccc23)n1C returned SMN2 splice enh -8.9%, NPC1 promoter act inconclusive, FLuc modulator 15.1µM*, ELG1 repair inh inconclusive, ELG1 genotox inconclusive and Rab9 prom act inconclusive.
`CCCCOc1ccc(Cc2cnc(N)nc2N)cc1` gave NPC1 promoter act 14.4%, FLuc modulator -5.5%, ELG1 repair inh -14.6%, ELG1 genotox -6.0% and Rab9 prom act 2.1%.
COc1ccc(C(CNC(=O)c2cccc3cccnc23)N(C)C)cc1 (centres undefined) was read as NPC1 promoter act -2.7%, FLuc modulator 1.0%, ELG1 repair inh 19.3%, ELG1 genotox 1.6% and Rab9 prom act -9.8%.
`O=C(Oc1ccc(C(=S)N2CCOCC2)cc1)c1ccccc1F` gave NPC1 promoter act -3.1%, FLuc modulator inconclusive, ELG1 repair inh 15.7%, ELG1 genotox 5.2% and Rab9 prom act 5.9%.
Screening O=C(Nc1ccc(N2CCOCC2)cc1)c1ccc([N+](=O)[O-])o1 returned NPC1 promoter act 1.41µM*, FLuc modulator 8.49µM*, ELG1 repair inh inconclusive, ELG1 genotox 9.2µM* and Rab9 prom act 1.58µM*.
